D1 mod: D1 CRE-luciferase signal change, two-sided – cell-based, HEK293 D1, dopamine EC30, D1 allosteric modulator project, primary screen; D(1A) dopamine receptor (Homo sapiens), P21728; dopamine EC30 potentiation; actives deviate in either direction; B-score at 10 µM; 58,000 compounds, 5.9% hits; AID 641, 2007;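 active = luminescence count or its row- and column-corrected plate score outside the 99.7% band of the plate's sample wells, on either side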
PostGolgi yeast: phenotypic screen on post-Golgi transport, primary screen | AID 739, 2007 | 98,000 compounds, 0.9% hits | post-Golgi transport phenotypic cell assay | inhibition, % at 10 µM;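 also: yeast cells grown in 1536-well plates; yeast grown about 18 h at 30C before absorbance read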
PLAP act: PLAP enzyme activators, biochemical, luminescence, HTS; activation fold at 20 µM; AID 696, 2007; 96,000 compounds, 1.2% hits; Alkaline phosphatase, placental type (Homo sapiens), P05187; purified PLAP enzyme, luminescent substrate read-out; hits give high values; in the data active = activation fold above about 2
PostGolgi ctrl: growth inhibition of yeast control strain, primary screen, counter-screen for post-Golgi transport modulator project; AID 738, 2007; efflux-deficient yeast background strain, growth absorbance A615, 16 h; 98,000 compounds, 5% hits; inhibition, % at 10 µM
DAT uptake mod: changed hDAT dopamine uptake under cocaine IC80, either direction, primary screen, cocaine antagonist project, cell-based, LLC-PK1 hDAT, [14C]-dopamine uptake, MLSMR. Sodium-dependent dopamine transporter (Homo sapiens), Q01959. LLC-PK1 hDAT cells, [14C]-dopamine uptake with cocaine IC80; actives deviate in either direction. B-score at 10 µM. 110,000 compounds, 1.3% hits;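 active = Z score or B-score, a plate-position-corrected score, falls beyond the plate's 99.7% confidence bounds, in either direction; inactive = both scores lie inside the 99.7% bounds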;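 also: scored against the spread of the other compound wells on the same plate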
Target sequence (Q01959 whole entry, looked up): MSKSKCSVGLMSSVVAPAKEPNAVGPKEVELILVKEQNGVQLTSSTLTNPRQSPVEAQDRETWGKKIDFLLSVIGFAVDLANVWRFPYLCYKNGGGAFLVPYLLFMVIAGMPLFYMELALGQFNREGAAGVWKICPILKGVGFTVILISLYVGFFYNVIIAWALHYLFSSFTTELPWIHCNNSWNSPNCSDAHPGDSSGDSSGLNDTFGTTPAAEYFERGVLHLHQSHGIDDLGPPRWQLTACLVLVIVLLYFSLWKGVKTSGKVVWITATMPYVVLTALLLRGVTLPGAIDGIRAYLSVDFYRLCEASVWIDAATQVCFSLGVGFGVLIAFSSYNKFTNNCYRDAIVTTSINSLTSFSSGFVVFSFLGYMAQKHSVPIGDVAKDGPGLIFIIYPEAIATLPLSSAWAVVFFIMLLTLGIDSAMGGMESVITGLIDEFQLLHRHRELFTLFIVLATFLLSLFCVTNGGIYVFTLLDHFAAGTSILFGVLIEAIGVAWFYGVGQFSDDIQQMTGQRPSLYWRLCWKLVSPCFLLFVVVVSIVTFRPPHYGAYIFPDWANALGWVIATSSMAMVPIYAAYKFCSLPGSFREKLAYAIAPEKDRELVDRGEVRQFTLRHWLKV
Cav32 inh: Cav3.2 calcium influx blockers – cell-based, Fluo-4 calcium fluorescence, FDSS, MLSMR library, primary screen. Voltage-dependent T-type calcium channel subunit alpha-1H (Homo sapiens), O95180. Cav3.2-expressing cells; hits give low values. B-score at 10 µM. 100,000 compounds, 4% hits;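 active = single-dose well whose peak fluorescence ratio is a statistical outlier from its plate by either plate-standardised score or position-corrected B-score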
An asterisk follows results filed as active; / = no result shown. An excerpt weighted towards active compounds, which were near 12% of everything screened. Rule as the data show it, unless noted: active = inhibition above about 30%; inactive = the rest.

SMILES	D1 mod	PostGolgi yeast	PLAP act	PostGolgi ctrl	DAT uptake mod	Cav32 inh
FC(F)(F)c1nnc2ccc(N3CCOCC3)nn12	0.326	3.4	1.2	15.3	-1.42	0.356
N=c1n(CCN2CCOCC2)c2ccccc2n1CC(=O)c1ccc(Cl)c(Cl)c1	-1.38	-2.2	1.5	-0.4	1.37	-4.65*
N#C/C(=C(/O)COC(=O)c1ccc2c(c1)OCCO2)c1nc2ccccc2[nH]1	-0.129	2.9	1.7	0.3	-1.05	0.657
CC1CCCC(NS(=O)(=O)c2ccc3c(c2)OCCO3)C1C (stereo not drawn)	0.53	-6.8	0.9	55.4*	-0.634	-1.25
CC(C)(C)/C(O)=C(/C#N)c1nc2ccccc2[nH]1	0.383	8.3	1.4	10.5	-1.48	/
Cc1cccc(CSc2cccc3cccnc23)c1	/	-8.5	0.7	1.1	-0.666	-0.777
COC(=O)C1CCN(C(=O)c2ccccc2Oc2ccccc2)CC1	3.51	11.8	1.2	11.6	-0.467	-0.0428
Cc1ccc2cc(CN(CCCN3CCOCC3)C(=O)NC3CCCCC3)c(=O)[nH]c2c1C	-0.115	0.5	/	5.2	0.922	0.736
O=C(Nc1nc2ccccc2[nH]1)c1ccc(F)cc1	-6.41*	0.6	1.1	5.5	-0.698	-0.887
CCSC1=NC2(CCCCC2)Nc2sc3c(c21)CCCC3	/	11.0	1.6	17.2	0.24	-1.32
N#Cc1c(-c2ccccc2)c(-c2ccccc2)n(Cc2ccco2)c1NC(=O)c1cccs1	/	3.1	1	23.1	0.044	-8.9*
Cn1c2c(c(=O)n(C)c1=O)C(CC(=O)Nc1ccccc1)C(=O)N2 (stereo not drawn)	0.0522	2.8	0.9	8.1	-7.95*	0.0854
Nc1ccc(C(=O)N/N=C/c2ccccc2)cc1	/	-9.6	0.9	17.5	-0.541	-5.08*
CC(C)c1nc(SCC(=O)Nc2nc3c(s2)CCCC3)c2ccccc2n1	/	21.8	1.2	39.4*	0.19	-3.08
COc1cccc(NC(=O)Cc2cn(C)c3ccccc23)c1	-0.0393	-7.3	0.8	-2.6	1.1	-4.5*
CC(C)CCN1CC(C(=O)NCc2ccccc2)CC1=O (stereo not drawn)	0.785	10.4	0.9	7.3	-0.538	-5.26*
OC1CN=C2C=CC=CN2C1 (stereo not drawn)	-0.0143	6.7	0.9	3.4	-0.0551	-7.36*
CC(CCc1ccccc1)NS(=O)(=O)c1ccccc1 (stereo not drawn)	/	-8.6	0.7	14.6	1.11	-2.5
C=C(C)c1cccc(C(C)(C)NC(=O)Nc2ncccn2)c1	-0.925	3.4	1	56.9*	0.727	-0.871
CCOc1ccc(C(=O)N2CCC(C(=O)c3ccc4c(c3)OCCO4)CC2)cc1	-0.0813	6.5	1.4	4.9	1.17	-0.927
O=C(NCCCn1ccnc1)c1cc2c(s1)CCCCC2	0.411	-20.7	1	14.5	-0.641	0.262
Cc1nnc(NC(=O)C2CCCN(S(=O)(=O)c3ccccc3C(F)(F)F)C2)s1 (stereo not drawn)	1.25	0.6	1	41.9*	0.313	-0.0833
CC1CC2=C(NC(=S)NC2c2ccc(F)cc2)/C(=C/c2ccc(F)cc2)C1 (stereo not drawn)	/	-2.5	0.9	38.9*	0.477	-2.19
Cc1ccc(NC(=O)C2CC(=O)N(c3ccc4c5c(cccc35)CC4)C2)cc1 (stereo not drawn)	/	-3.0	1.4	30.6*	-0.397	-2.35
Cc1ccc(/C=C/C(=O)c2c(C)nc3ccccn23)cc1	/	-1.8	1	33.2*	0.486	/
SMILES	D1 mod	PostGolgi yeast	PLAP act	PostGolgi ctrl	DAT uptake mod	Cav32 inh
O=C1NC(=S)S/C1=C1\Sc2ccccc2N1CCCS(=O)(=O)O	-2.87*	-3.0	0.9	3.3	-0.966	/
CCOC(=O)C1C(=O)Oc2ccc3ccccc3c2C1C1CCOC1=O (stereo not drawn)	-0.519	-5.3	1.5	1.6	0.099	-0.0123
Cc1c(C)n(C(=O)CSc2nc3ccccc3[nH]2)c2ccccc12	/	-2.4	1.5	31.4*	0.961	-2.59
COC(=O)C1=C(C(=O)OC)[C@@H]2N(C)c3ccccc3[C@@]23C[C@@H](C(=O)OC)N(C(=O)c2ccc(Br)cc2)C3=N1	/	/	/	/	-0.15	-3.41
CCCn1c(=O)[nH]c2ccccc21	/	-5.4	1	-2.5	-1.38	0.551
CCOC(=O)c1cnn(-c2nc(-c3cccc(F)c3)cs2)c1C(F)(F)F	/	18.1	0.9	11.2	-1.25	1.59
CCCCNC(=O)c1ccc(S(=O)(=O)c2ccc(Cl)cc2)c(NC(C)=O)c1	/	-9.0	1.3	0.6	-0.0768	-0.713
CCOCCn1c(CN(C)Cc2ccccc2)nc2c1c(=O)n(C)c(=O)n2C	-0.763	/	/	/	/	/
COc1ccccc1CNC(=O)[C@@H]1CCCN1C(=O)C1CCN(S(=O)(=O)c2ccc(C)cc2)CC1	0.2	-1.6	1.6	5.2	-1.03	0.362
COc1ccccc1NC(=O)N1CCN(c2ccc(F)cc2)CC1	/	/	/	/	-0.0495	1.26
O=C(C1CCN(S(=O)(=O)c2ccc(Br)s2)CC1)N1CCc2ccccc21	-0.0902	-6.5	0.9	52.1*	-0.278	-2.09
Cc1nnc(Sc2nc3c(c(=O)[nH]c(=O)n3C)n2Cc2ccccc2Cl)s1	1.4	/	/	/	/	/
COc1ccc(CCNC(=O)COc2ccc(S(=O)(=O)N3CCOCC3)cc2)cc1OC	2.37	1.4	1.1	10.1	0.394	-4.33*
COc1ccc(OC)c(C(=O)c2ccc(C(=O)N3CCCCC3)cc2)c1	0.195	-7.8	1.1	26.3	1.78	0.0495
O=C(c1ccccc1)N1CCN(c2ccccc2F)CC1	0.684	-4.0	0.8	20.6	0.0249	-0.705
COc1ccc2c(C)nc(Nc3nc(C)cc(=O)[nH]3)nc2c1	-0.0989	/	/	/	/	/
COc1cccc(-c2nnc3n2N=C(c2cc(OC)ccc2OC)CS3)c1	/	7.5	1	36.8*	0.768	-1.79
Cc1ccc(C(=O)C(C)OC(=O)c2n[nH]c(=O)c3ccccc23)cc1 (stereo not drawn)	/	-2.6	0.8	5.5	0.357	-0.0765
CCOC(=O)c1ccc(NC(=O)CC2C(=O)N(c3ccccc3)C(=O)N2CCCOC)cc1 (stereo not drawn)	/	4.1	1.7	4.7	1.53	-0.142
O=C(Nc1ccccc1F)C1CCCN(S(=O)(=O)c2cccc3cccnc23)C1 (stereo not drawn)	-0.927	-4.8	1.3	7.1	-0.342	0.887
CCCc1cc(NCCCCO)n2c(nc3ccccc32)c1C#N	/	34.9*	1.1	2.3	-0.00197	3.17
CCOC(=O)C[C@H]1c2ccc(C(F)(F)F)cc2S(=O)(=O)N1C(C)C	/	/	/	/	0.0207	0.301
O=C(NC(=S)N(CCCCO)C1CCCCC1)c1sc2ccccc2c1Cl	/	-1.1	1.4	17.6	1.03	-1.72
C=CCn1c(SCc2c(F)cccc2Cl)nnc1-c1ccco1	0.0281	-3.6	1.3	6.8	-0.71	-1.33

Screens deposited in PubChem BioAssay by several laboratories.
